# About 410 targets per protein were measured; listed, in parts, are those with the strongest signals and a random draw of the rest.
# B1: Strep tagII-anxA1 (Homo sapiens), P04083 (protein)
# chain: MAMVSEFLKQAWFIENEEQEYVQTVKSSKGGPGSAVSPYPTFNPSSDVAALHKAIMVKGVDEATIIDILTKRNNAQRQQIKAAYLQETGKPLDETLKKALTGHLEEVVLALLKTPAQFDADELRAAMKGLGTDEDTLIEILASRTNKEIRDINRVYREELKRDLAKDITSDTSGDFRNALLSLAKGDRSEDFGVNEDLADSDARALYEAGERRKGTDVNVFNTILTTRSYPQLRRVFQKYTKYSKHDMNKVLDLELKGDIEKCLTAIVKCATSKPAFFAEKLHQAMKGVGTRHKALIRIMVSRSEIDMNDIKAFYQKMYGISLCQAILDETKGDYEKILVALCGGN
# Legend:
# Assay in all cases: glycan array binding signal (z-score within array); higher = stronger binding
# Details in all cases: glycan notation: IUPAC condensed, linker removed
# [1] = molecular target: Fuc(a1-2)Gal(b1-3)GlcNAc(b1-2)Man(a1-3)[Fuc(a1-2)Gal(b1-3)GlcNAc(b1-2)Man(a1-6)]Man(b1-4)GlcNAc(b1-4)[Fuc(a1-6)]GlcNAc
# Method in brief: (§1)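 Glycan array binding is given as a within-array Z-score, which can be read as non-binding when negative. The arrays, 3228 of them, came from the Consortium for Functional Glycomics database and were retained only where the protein sequence was available. Z-scores were averaged across arrays of the same protein sequence at different concentrations or buffers and across linkers.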
# [2] = molecular target: Fuc(a1-2)Gal(b1-3)[Fuc(a1-4)]GlcNAc
# Method in brief: as §1
# [3] = molecular target: Fuc(a1-2)Gal(b1-3)[Fuc(a1-4)]GlcNAc(b1-2)Man(a1-3)[Fuc(a1-2)Gal(b1-3)[Fuc(a1-4)]GlcNAc(b1-2)Man(a1-6)]Man(b1-4)GlcNAc(b1-4)GlcNAc
# Method in brief: as §1
# [4] = molecular target: Fuc(a1-2)Gal(b1-3)[Fuc(a1-4)]GlcNAc(b1-2)Man(a1-6)[Fuc(a1-2)Gal(b1-3)[Fuc(a1-4)]GlcNAc(b1-2)Man(a1-3)]Man(b1-4)GlcNAc(b1-4)[Fuc(a1-6)]GlcNAc
# Method in brief: as §1
# [5] = molecular target: Fuc(a1-2)Gal(b1-4)[Fuc(a1-3)]GlcNAc(b1-2)Man(a1-6)[Fuc(a1-2)Gal(b1-4)[Fuc(a1-3)]GlcNAc(b1-2)Man(a1-3)]Man(b1-4)GlcNAc(b1-4)[Fuc(a1-6)]GlcNAc
# Method in brief: as §1
# [6] = molecular target: Fuc(a1-2)Gal(b1-4)[Fuc(a1-3)]GlcNAc(b1-3)Gal(b1-4)[Fuc(a1-3)]GlcNAc(b1-3)Gal(b1-4)[Fuc(a1-3)]GlcNAc
# Method in brief: as §1
# [7] = molecular target: Fuc(a1-2)Gal(b1-4)[Fuc(a1-3)]GlcNAc(b1-3)GalNAc
# Method in brief: as §1
# Fuc(a1-2)[Gal(a1-3)]Gal = molecular target: Fuc(a1-2)[Gal(a1-3)]Gal
# Method in brief: as §1
# [8] = molecular target: Fuc(a1-2)[Gal(a1-3)]Gal(b1-4)GlcNAc(b1-2)Man(a1-3)[Fuc(a1-2)[Gal(a1-3)]Gal(b1-4)GlcNAc(b1-2)Man(a1-6)]Man(b1-4)GlcNAc(b1-4)GlcNAc
# Method in brief: as §1
# [9] = molecular target: Fuc(a1-2)[GalNAc(a1-4)]Gal(b1-4)GlcNAc
# Method in brief: as §1
# [10] = molecular target: Fuc(a1-3)[Gal(b1-4)]GlcNAc(b1-2)Man(a1-3)[Fuc(a1-3)[Gal(b1-4)]GlcNAc(b1-2)Man(a1-6)]Man(b1-4)GlcNAc(b1-4)[Fuc(a1-6)]GlcNAc
# Method in brief: as §1
# [11] = molecular target: Fuc(a1-3)[Gal(b1-4)]GlcNAc(b1-3)GalNAc
# Method in brief: as §1
# [12] = molecular target: Fuc(a1-3)[Gal3S(b1-4)]GlcNAc
# Method in brief: as §1
# [13] = molecular target: Gal(a1-3)Gal(b1-4)[Fuc(a1-3)]GlcNAc(b1-2)Man(a1-3)[Gal(a1-3)Gal(b1-4)[Fuc(a1-3)]GlcNAc(b1-2)Man(a1-6)]Man(b1-4)GlcNAc(b1-4)GlcNAc
# Method in brief: as §1
# Gal(b1-2)Gal = molecular target: Gal(b1-2)Gal
# Method in brief: as §1
# [14] = molecular target: Gal(b1-3)GalNAc(b1-3)Gal(a1-4)Gal(b1-4)Glc
# Method in brief: as §1
# [15] = molecular target: Gal(b1-3)[Fuc(a1-4)]GlcNAc(b1-3)Gal(b1-3)[Fuc(a1-4)]GlcNAc
# Method in brief: as §1
# [16] = molecular target: Gal(b1-4)GlcNAc(b1-2)Man(a1-3)[Gal(b1-4)GlcNAc(b1-2)Man(a1-6)]Man(b1-4)GlcNAc(b1-4)GlcNAc
# Method in brief: as §1
# [17] = molecular target: Gal(b1-4)GlcNAc(b1-2)Man(a1-3)[GlcNAc(b1-2)Man(a1-6)]Man(b1-4)GlcNAc(b1-4)GlcNAc
# Method in brief: as §1
# [18] = molecular target: Gal(b1-4)GlcNAc(b1-2)Man(a1-3)[Man(a1-6)]Man(b1-4)GlcNAc(b1-4)GlcNAc
# Method in brief: as §1
# Gal3S6S(b1-4)GlcNAc = molecular target: Gal3S6S(b1-4)GlcNAc
# Method in brief: as §1
# Gal6P(b1-4)GlcNAc = molecular target: Gal6P(b1-4)GlcNAc
# Method in brief: as §1
# GalNAc(a1-3)Gal = molecular target: GalNAc(a1-3)Gal
# Method in brief: as §1
# GalNAc(b1-3)Gal = molecular target: GalNAc(b1-3)Gal
# Method in brief: as §1
# GalNAc(b1-4)Gal(b1-4)Glc = molecular target: GalNAc(b1-4)Gal(b1-4)Glc
# Method in brief: as §1
# [19] = molecular target: Glc(a1-4)Glc(a1-4)Glc(a1-4)Glc
# Method in brief: as §1
# [20] = molecular target: GlcNAc(a1-4)Gal(b1-4)GalNAc
# Method in brief: as §1
# GlcNAc(b1-3)Gal = molecular target: GlcNAc(b1-3)Gal
# Method in brief: as §1
# [21] = molecular target: GlcNAc(b1-3)[GlcNAc(b1-4)][GlcNAc(b1-6)]GlcNAc
# Method in brief: as §1
# Kdn(a2-6)Gal(b1-4)GlcNAc = molecular target: Kdn(a2-6)Gal(b1-4)GlcNAc
# Method in brief: as §1
binder,measurement,setting,value
B1,glycan array binding signal (z-score),[1],0.314
same,glycan array binding signal (z-score),[2],5.05
same,glycan array binding signal (z-score),[3],10.7
same,glycan array binding signal (z-score),[4],3.12
same,glycan array binding signal (z-score),[5],3.12
same,glycan array binding signal (z-score),[6],0.054
same,glycan array binding signal (z-score),[7],-0.317
same,glycan array binding signal (z-score),Fuc(a1-2)[Gal(a1-3)]Gal,-0.612
same,glycan array binding signal (z-score),[8],1.69
same,glycan array binding signal (z-score),[9],-0.304
same,glycan array binding signal (z-score),[10],2.81
same,glycan array binding signal (z-score),[11],-0.209
same,glycan array binding signal (z-score),[12],0.479
same,glycan array binding signal (z-score),[13],3.62
same,glycan array binding signal (z-score),Gal(b1-2)Gal,-0.402
same,glycan array binding signal (z-score),[14],-0.44
same,glycan array binding signal (z-score),[15],-0.366
same,glycan array binding signal (z-score),[16],-0.682
same,glycan array binding signal (z-score),[17],-0.567
same,glycan array binding signal (z-score),[18],1.08
same,glycan array binding signal (z-score),Gal3S6S(b1-4)GlcNAc,0.386
same,glycan array binding signal (z-score),Gal6P(b1-4)GlcNAc,-0.017
same,glycan array binding signal (z-score),GalNAc(a1-3)Gal,0.67
same,glycan array binding signal (z-score),GalNAc(b1-3)Gal,-0.664
same,glycan array binding signal (z-score),GalNAc(b1-4)Gal(b1-4)Glc,1.79
same,glycan array binding signal (z-score),[19],3.56
same,glycan array binding signal (z-score),[20],2.68
same,glycan array binding signal (z-score),GlcNAc(b1-3)Gal,-0.607
same,glycan array binding signal (z-score),[21],2.8
same,glycan array binding signal (z-score),Kdn(a2-6)Gal(b1-4)GlcNAc,-0.606

# Source: the supplement of paper PMC8728848
